Source: PubChem BioAssay (NCI)
The panel holds about 83,000 compounds, 20% with a hit somewhere; the sample as a whole holds those more often.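 Compound tested at a single concentration for 48 hours in 96-well plates; a percent growth value below 10 was scored as active.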 Calls of active or inactive are those of the source.

How the values were obtained:
Assay in all cases: NCI-60 one-dose screen, 48 h (100 = growth as untreated, 0 = no growth, -100 = all killed)
Settings in all cases: 10 µM unless noted
NCI-H23 lung = system: NCI-H23 lung
NCI-H226 lung = system: NCI-H226 lung
NCI-H322M lung = system: NCI-H322M lung
HOP-62 NSCLC = system: HOP-62 NSCLC
NCI-H460 lung = system: NCI-H460 lung
HOP-92 NSCLC = system: HOP-92 NSCLC
NCI-H522 lung = system: NCI-H522 lung
A549/ATCC NSCLC = system: A549/ATCC NSCLC
786-0 renal = system: 786-0 renal
COLO 205 colon = system: COLO 205 colon
DU-145 prostate = system: DU-145 prostate
K-562 leukemia = system: K-562 leukemia
MALME-3M melanoma = system: MALME-3M melanoma
MDA-MB-231 breast = system: MDA-MB-231 breast
RXF 393 renal = system: RXF 393 renal
SF-268 CNS = system: SF-268 CNS
SF-295 CNS = system: SF-295 CNS
SF-539 CNS = system: SF-539 CNS
UACC-257 melanoma = system: UACC-257 melanoma
M14 melanoma = system: M14 melanoma

Measured: growth

O=C1c2ccccc2-c2c1c1ccncc1c(=O)n2CCCn1ccnc1
inactive: NCI-H23 lung 51.8% | NCI-H226 lung 54.4% | NCI-H322M lung 83.8% | HOP-62 NSCLC 39.9% | NCI-H460 lung 21.8% | HOP-92 NSCLC 78.5% | NCI-H522 lung 29.6% | A549/ATCC NSCLC 56.3% | 786-0 renal 55.4% | COLO 205 colon 56.4% | DU-145 prostate 58.6% | K-562 leukemia 20.5% | MALME-3M melanoma 98% | MDA-MB-231 breast 73.8% | RXF 393 renal 55.6% | SF-268 CNS 38.7% | SF-295 CNS 56.2% | SF-539 CNS 31.6% | UACC-257 melanoma 93.5% | M14 melanoma 63.3%

Oc1ccc(C(c2ccc(O)cc2)c2ccc(Cl)cn2)cc1
inactive: HOP-62 NSCLC 61.9% | NCI-H460 lung 103% | NCI-H522 lung 57.6% | A549/ATCC NSCLC 52.1% | 786-0 renal 86.8% | DU-145 prostate 56.7% | K-562 leukemia 71.8% | MALME-3M melanoma 107% | MDA-MB-231 breast 77.1% | SF-268 CNS 92.4% | SF-295 CNS 30.9% | SF-539 CNS 83.4% | UACC-257 melanoma 95.5% | M14 melanoma 85.5%
active: NCI-H23 lung -4.57% | NCI-H226 lung -31% | NCI-H322M lung -18.9% | HOP-92 NSCLC -8.51% | COLO 205 colon 4.91% | RXF 393 renal -57%

COc1cc2nc3cc([N+](=O)[O-])ccc3c(NCCCNCCO)c2cc1OC
active: NCI-H23 lung -29.1% | NCI-H226 lung -39.5% | NCI-H322M lung -27.7% | HOP-62 NSCLC -60.6% | NCI-H460 lung -39% | HOP-92 NSCLC -46.4% | NCI-H522 lung -52% | A549/ATCC NSCLC -26.6% | 786-0 renal -39.2% | COLO 205 colon -76.2% | DU-145 prostate -31.2% | K-562 leukemia -19% | MALME-3M melanoma -82.6% | MDA-MB-231 breast -54.5% | RXF 393 renal -58.8% | SF-268 CNS -46.8% | SF-295 CNS -20.7% | SF-539 CNS -36.2% | UACC-257 melanoma -53.4% | M14 melanoma -66.5%

CCCCCCCCNC(=O)[C@@H](N)CSCOC(C)=O
inactive: NCI-H23 lung 87.4% | NCI-H226 lung 104% | NCI-H322M lung 89.8% | HOP-62 NSCLC 66.7% | NCI-H460 lung 72.9% | HOP-92 NSCLC 122% | NCI-H522 lung 90.6% | A549/ATCC NSCLC 84.3% | 786-0 renal 106% | COLO 205 colon 109% | DU-145 prostate 87.6% | K-562 leukemia 71.8% | MALME-3M melanoma 114% | MDA-MB-231 breast 91.9% | RXF 393 renal 124% | SF-295 CNS 102% | SF-539 CNS 79.9% | UACC-257 melanoma 110% | M14 melanoma 34.2%
active: SF-268 CNS -31.5%

CC1=C2[C@@H](CC1)[C@]1(C)O[C@@](C(C)C)(C[C@H]1OC(=O)CO)[C@H]2OC(=O)CCCc1ccccc1
inactive: NCI-H23 lung 81.4% | NCI-H226 lung 61.4% | NCI-H322M lung 90% | HOP-62 NSCLC 39.5% | NCI-H460 lung 68% | HOP-92 NSCLC 37.4% | NCI-H522 lung 45.1% | A549/ATCC NSCLC 58.4% | 786-0 renal 79.2% | COLO 205 colon 55.1% | DU-145 prostate 75.8% | K-562 leukemia 53.9% | MALME-3M melanoma 57.3% | MDA-MB-231 breast 88.2% | RXF 393 renal 86.2% | SF-268 CNS 73.4% | SF-295 CNS 78.5% | SF-539 CNS 96.6% | UACC-257 melanoma 85.1% | M14 melanoma 77.5%

COC(=O)c1ccc(-n2cc(CCCOS(=O)(=O)c3ccc(F)cc3)nn2)cc1
inactive: NCI-H23 lung 98.1% | NCI-H226 lung 97.9% | NCI-H322M lung 102% | HOP-62 NSCLC 106% | NCI-H460 lung 102% | HOP-92 NSCLC 100% | NCI-H522 lung 93.7% | A549/ATCC NSCLC 97% | 786-0 renal 97.1% | COLO 205 colon 107% | DU-145 prostate 107% | K-562 leukemia 95.5% | MALME-3M melanoma 98.6% | MDA-MB-231 breast 106% | RXF 393 renal 105% | SF-268 CNS 98.6% | SF-295 CNS 102% | SF-539 CNS 96.7% | UACC-257 melanoma 97.2% | M14 melanoma 104%

COc1cccc(/C=C2\CCc3ccccc3C2=O)c1
inactive: NCI-H23 lung 83.6% | NCI-H226 lung 93.6% | NCI-H322M lung 98% | HOP-62 NSCLC 88.4% | NCI-H460 lung 96.6% | HOP-92 NSCLC 64.3% | NCI-H522 lung 62.9% | A549/ATCC NSCLC 85.1% | 786-0 renal 81.4% | COLO 205 colon 112% | DU-145 prostate 97.8% | K-562 leukemia 35.1% | MALME-3M melanoma 80.7% | MDA-MB-231 breast 89.9% | RXF 393 renal 90.2% | SF-268 CNS 90.3% | SF-295 CNS 88.9% | SF-539 CNS 91.5% | UACC-257 melanoma 80.8% | M14 melanoma 90%

Oc1ccc(Cc2ccc(O)c3ncccc23)c2cccnc12
inactive: NCI-H226 lung 12.1% | 786-0 renal 19% | COLO 205 colon 71% | DU-145 prostate 23.5% | SF-268 CNS 27.5% | SF-539 CNS 14.1% | M14 melanoma 17%
active: NCI-H23 lung 9.78% | NCI-H322M lung 9.39% | HOP-62 NSCLC -2.91% | NCI-H460 lung 7.23% | HOP-92 NSCLC -25.9% | NCI-H522 lung -10.8% | A549/ATCC NSCLC 7.38% | K-562 leukemia 9.66% | MALME-3M melanoma -14.1% | MDA-MB-231 breast 5.46% | RXF 393 renal 9.57% | SF-295 CNS -20.5% | UACC-257 melanoma -8.29%
